The values below come from PubChem BioAssay.

SMILES strings stand for the structures. “And” between values parts separate entries of the source, which are not always exact repeats. Identical values can stand only once. The source made the active and inactive calls.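 Rule for the calls, unless noted: active = thallium flux through the channel raised or lowered by more than 3 SD from vehicle-only wells, actives on both sides; inactive = the rest.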

The nature of experiment [1]: Wnt pathway potentiators raising nuclear beta-catenin – imaging, WNT3A-conditioned medium, mouse C2C12, NPC library, primary screen (AID 1117326; in the data active = nuclear beta-catenin stimulation mostly above about 4.2%, no sharp cut-off; inactive = mostly below about 10%). The conditions noted are these: stronger effect = higher value.
Experiment [2] can be described thus: stimulators of insulin release from INS-1E, primary screen, cell-based, 5 mM glucose, NPC library (AID 1117329;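 active = compound raises insulin release from rat beta cells at 5 mM glucose, no numeric limit stated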). To be noted: rat INS-1E insulin secretion, at 10 µM, stronger effect = higher value.
The nature of experiment [3]: growth inhibition of GSK3B-pretreated HCT116 cells – cell-based, CellTiter-Glo, 0.2 to 20 µM (AID 1117336;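 active = compounds lowering colon cancer cell viability after pretreatment blocking the GSK3B kinase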). The conditions noted are these: HCT116 viability after GSK3B inhibitor, at 20 µM, stronger effect = higher value.
Experiment [4] can be described thus: inhibition of endothelial tube formation, primary screen, imaging, VEGF stimulated, CD31 staining, tube area, NPC library (AID 1117340;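 active = compound that reduces growth-factor-driven endothelial tube area in a mixed cell culture, no cutoff stated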). The conditions noted are these: VEGF-stimulated ADSC/ECFC co-culture, at 10 µM, stronger effect = higher value.
Experiment [5] can be described thus: GLP1 release stimulators, primary, NCI-H716, NPC library (AID 1117341;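 active = compound raises GLP1 secretion from the human gut endocrine cells, with no numeric limit stated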). The conditions noted are these: NCI-H716 cells, at 10 µM, stronger effect = higher value.
Experiment [6] in a line: HCT116 colon cancer cell growth inhibition, primary screen, CellTiter-Glo luminescence, NPC library (AID 1117342;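 active = compounds that lower survival of HCT116 colon cancer cells in the luminescence readout, no numeric limit stated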). The conditions noted are these: at 20 µM (top of the series).
The nature of experiment [7]: reduced SW480 viability measured with CellTiter-Glo, NPC library, primary (AID 1117343;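 active = compounds that lower viability of the colon cancer cells in the luminescence readout, with no numeric limit stated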). The conditions noted are these: CellTiter-Glo luminescence; at 20 µM (top of the series). For orientation: Cellular ATP, detected with luciferase, serves as a proxy for viable cell number.
Experiment [8] is described as follows: NPC library primary testing for decreased DLD-1 cell viability via CellTiter-Glo (AID 1117346;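 active = compounds that lower survival of DLD-1 colon cancer cells in the luminescence readout, no cutoff given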). To be noted: DLD-1 viability, CellTiter-Glo luminescence; at 20 µM (top of the series).
For experiment [9], the target named is 6-phosphogluconate dehydrogenase, decarboxylating (Homo sapiens) (UniProt P52209). Briefly: inhibition of human phosphogluconate dehydrogenase – biochemical, recombinant enzyme, NADPH absorbance, primary screen (AID 1159550;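 active = at least 20% inhibition of 6-phosphogluconate dehydrogenase activity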). To be noted: recombinant 6PGD, NADPH absorbance 341 nm; at 10 µM; stronger effect = higher value.
A short description of experiment [10]: modulation of C. elegans fzo-1 (AID 1259413; call rule not given here;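 note: fzo-1 mutant C. elegans worms in liquid wells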). The conditions noted are these: C. elegans fzo-1 modulator screen, mean read-out; stronger effect = higher value.
Experiment [11] can be described thus: EMT-state selective cytotoxicity in co-culture – imaging, PC-3E GFP, TEM4-18 mCherry, primary screen (AID 1345086;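 active = compounds killing one labelled cell type while sparing the other, by normalised counts and ratio limits, not self-fluorescent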;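 for all read-outs here: cells exposed to compound for 72 h before imaging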;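 for red/green cell ratio (normalised): normalised mesenchymal count divided by normalised epithelial count so high means epithelial killing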). To be noted: PC-3E GFP / TEM4-18 mCherry co-culture, imaging cell counts, at 1 µM; for red/green cell ratio (normalised): actives lie on both sides, counts scaled to control wells, 1 = unselective.
Experiment [12] addresses Mitogen-activated protein kinase 7 (Homo sapiens) (UniProt Q13164). Briefly: Gal4-ERK5 driven luciferase induction – cell-based, HTS, primary screen (AID 1508626;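 active = luciferase signal above three times the same-plate solvent-only control wells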;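 note: luciferase driven by Gal4-ERK5 fusion binding five Gal4 sites before minimal TATA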). The conditions noted are these: HeLa Gal4-ERK5 transactivation, 18 h, at 5 µM, stronger effect = higher value.
For a further experiment, the system named is F380Y. Briefly: BK channel mutant inhibitors and activators – cell-based, U2OS BacMam, thallium flux, beta subunits, selectivity assay, profiling panel (AID 1259406).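 Note: initial slope of Thallos dye fluorescence rise after thallium is added; log ratio against the mean of 0.3% DMSO vehicle wells on the same plate.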 The conditions noted are these: U2OS BacMam BK variants, at 30 µM.
Another experiment concerns F380Y/beta1. The description is as above. The conditions noted are these: U2OS BacMam BK variants, at 30 µM.
The test system of a further experiment is F380Y/beta2Delta. The experiment is described as above. To be noted: U2OS BacMam BK variants, at 30 µM.
Another experiment relates to F380Y/beta4. The description is as above. The conditions noted are these: U2OS BacMam BK variants, at 30 µM.
Experiment [13] addresses Calcium-activated potassium channel subunit alpha-1 (Homo sapiens) + Leucine-rich repeat-containing protein 26 (Homo sapiens) (UniProt Q12791+Q2I0M4). The description is as above. To be noted: U2OS BacMam BK variants, F380Y/Slo1WT/gamma1, at 30 µM.
A short description of experiment [14]: MELAS cybrid and Rieske KO viability enhancers – cell-based, MELAS cybrids, Rieske KO mouse fibroblasts, CellTiter-Glo, primary screen (AID 1508586;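 active = mean z-score across replicates of 1.96 or higher in either the MELAS or the Rieske mutant cell line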;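 note: z relative to plate mean and SD of compound and empty wells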). The conditions noted are these: low glucose.
Experiment [15] deals with NAD(+) hydrolase SARM1 (Homo sapiens) (UniProt Q6SZW1). Briefly: blocking NAD cleavage by SARM1 SAM-TIR – cell lysate, NAD-Glo luminescence (AID 1508614;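 active = compound whose remaining NAD level is above about 45 nM, limit read from the data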;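 note: higher remaining NAD means stronger inhibition of SARM1 NADase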). To be noted: SAM-TIR HEK293T lysate NADase, at 1 µM, stronger effect = higher value.
Setting [16] is: measured here: epithelial PC-3E GFP cell survival.
Setting [17] is: measured here: mesenchymal TEM4-18 mCherry cell survival.
[18] abbreviates: MELAS cybrid survival, CellTiter-Glo 48 h, stronger effect = higher value.
Where [19] appears, read: Rieske KO mouse fibroblast survival, CellTiter-Glo 72 h.

A word on the inhibition: it is the drop in the measured response relative to a control, in per cent.

6-phosphogluconate dehydrogenase, decarboxylating (Homo sapiens), sequence (P52209 whole entry, looked up): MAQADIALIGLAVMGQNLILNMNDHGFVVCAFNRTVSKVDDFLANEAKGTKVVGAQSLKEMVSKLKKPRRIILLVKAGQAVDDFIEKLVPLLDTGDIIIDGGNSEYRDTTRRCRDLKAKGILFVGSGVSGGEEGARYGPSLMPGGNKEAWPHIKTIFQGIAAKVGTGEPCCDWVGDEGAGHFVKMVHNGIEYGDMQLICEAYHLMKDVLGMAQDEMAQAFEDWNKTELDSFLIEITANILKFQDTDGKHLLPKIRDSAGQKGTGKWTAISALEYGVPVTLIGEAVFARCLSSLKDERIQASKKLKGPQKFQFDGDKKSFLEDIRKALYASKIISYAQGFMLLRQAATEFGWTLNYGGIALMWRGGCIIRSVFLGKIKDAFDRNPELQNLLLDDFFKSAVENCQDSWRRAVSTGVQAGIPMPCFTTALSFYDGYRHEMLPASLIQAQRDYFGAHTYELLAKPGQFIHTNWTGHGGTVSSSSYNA
NAD(+) hydrolase SARM1 (Homo sapiens), sequence (Q6SZW1 whole entry, looked up): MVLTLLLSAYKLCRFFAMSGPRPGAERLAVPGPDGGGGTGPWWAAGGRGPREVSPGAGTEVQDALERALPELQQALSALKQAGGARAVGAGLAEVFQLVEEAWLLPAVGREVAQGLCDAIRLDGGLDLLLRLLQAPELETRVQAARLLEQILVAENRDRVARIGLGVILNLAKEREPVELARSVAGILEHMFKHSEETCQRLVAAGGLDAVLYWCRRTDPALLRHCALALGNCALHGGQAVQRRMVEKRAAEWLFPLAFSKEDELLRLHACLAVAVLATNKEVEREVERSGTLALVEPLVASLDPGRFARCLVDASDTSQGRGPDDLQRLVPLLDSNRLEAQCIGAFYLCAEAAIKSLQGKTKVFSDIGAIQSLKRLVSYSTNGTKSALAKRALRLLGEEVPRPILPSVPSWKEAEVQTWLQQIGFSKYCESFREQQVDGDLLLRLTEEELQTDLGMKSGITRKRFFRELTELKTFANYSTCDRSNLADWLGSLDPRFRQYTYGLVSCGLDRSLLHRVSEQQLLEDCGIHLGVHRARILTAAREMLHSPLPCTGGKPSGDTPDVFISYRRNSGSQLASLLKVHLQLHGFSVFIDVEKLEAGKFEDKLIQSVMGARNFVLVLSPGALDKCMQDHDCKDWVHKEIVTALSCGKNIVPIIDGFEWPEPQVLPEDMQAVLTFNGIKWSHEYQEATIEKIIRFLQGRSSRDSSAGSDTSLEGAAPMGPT
Mitogen-activated protein kinase 7 (Homo sapiens), sequence (Q13164 whole entry, looked up, the tested form may be a part): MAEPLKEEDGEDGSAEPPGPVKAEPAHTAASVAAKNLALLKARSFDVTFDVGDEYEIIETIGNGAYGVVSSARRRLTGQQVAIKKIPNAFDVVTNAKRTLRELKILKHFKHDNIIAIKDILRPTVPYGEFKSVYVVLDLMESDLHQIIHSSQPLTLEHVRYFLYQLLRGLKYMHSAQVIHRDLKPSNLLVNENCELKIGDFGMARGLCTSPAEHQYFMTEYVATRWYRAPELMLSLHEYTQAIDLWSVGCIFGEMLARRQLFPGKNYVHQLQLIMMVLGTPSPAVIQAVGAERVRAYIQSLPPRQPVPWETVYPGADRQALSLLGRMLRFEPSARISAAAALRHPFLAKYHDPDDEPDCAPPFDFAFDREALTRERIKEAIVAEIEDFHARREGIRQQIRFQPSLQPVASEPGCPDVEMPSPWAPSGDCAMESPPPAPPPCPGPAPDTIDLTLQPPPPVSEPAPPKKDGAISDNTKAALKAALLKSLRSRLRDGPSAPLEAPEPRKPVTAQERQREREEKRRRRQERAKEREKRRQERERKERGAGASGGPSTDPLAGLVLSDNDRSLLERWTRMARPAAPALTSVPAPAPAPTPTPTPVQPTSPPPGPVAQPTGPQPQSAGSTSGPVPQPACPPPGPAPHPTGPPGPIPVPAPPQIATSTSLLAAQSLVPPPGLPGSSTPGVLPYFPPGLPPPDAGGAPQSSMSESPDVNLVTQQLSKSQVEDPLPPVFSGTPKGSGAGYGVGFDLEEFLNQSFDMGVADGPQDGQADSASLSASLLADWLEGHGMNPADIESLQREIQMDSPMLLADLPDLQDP
Calcium-activated potassium channel subunit alpha-1 (Homo sapiens) + Leucine-rich repeat-containing protein 26 (Homo sapiens), sequence (Q2I0M4 whole entry, looked up, one chain of several): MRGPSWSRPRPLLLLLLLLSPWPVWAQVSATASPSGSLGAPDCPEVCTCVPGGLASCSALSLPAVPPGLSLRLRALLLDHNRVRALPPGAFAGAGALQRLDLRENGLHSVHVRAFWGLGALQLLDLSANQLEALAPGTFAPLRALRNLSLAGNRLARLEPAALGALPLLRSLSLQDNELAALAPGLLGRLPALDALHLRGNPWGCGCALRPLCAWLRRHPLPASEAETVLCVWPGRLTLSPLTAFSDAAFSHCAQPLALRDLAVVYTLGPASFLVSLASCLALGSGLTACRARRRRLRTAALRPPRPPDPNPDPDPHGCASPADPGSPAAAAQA

On to `CCOC(=O)C(=O)CCc1ccccc1`, for which the nuclear beta-catenin stimulation in [1] (at 10 µM) is 0.7% (inactive); in [1] (stimulation, at 2 µM) it was 2%. Moreover, the insulin secretion stimulation in [2] is 2.2% (inactive). Further, the viability decrease in experiment [3] was -4.7% (inactive). Further, the tube area decrease in [4] is -7.2% (inactive). In addition, the GLP1 secretion stimulation in [5] was 5% (inactive). Besides, in [6], the inhibition of viability is 10.3% (inactive). In addition, the viability decrease (inhibition) in experiment [7] is -2.4% (inactive); in [8] it was 1% (inactive).
For `Oc1ccc(/C=C/c2cc(O)cc(O)c2)cc1`, the nuclear beta-catenin stimulation in experiment [1] (at 10 µM) was 2.4% (inactive); in experiment [1] (stimulation, at 2 µM) it was 2.2%. In addition, the insulin secretion stimulation in experiment [2] was 0.1% (inactive). In addition, the viability decrease in experiment [3] was 19% (inactive). Besides, the tube area decrease in [4] is 56.1% (active). For the same compound, the GLP1 secretion stimulation in experiment [5] is 2.9% (inactive). In addition, in experiment [6], the inhibition of viability is 65% (active). For the same compound, the viability decrease (inhibition) in experiment [7] was 75.5% (active); in experiment [8] it was 35.3% (inactive). Besides, in experiment [9], the inhibition was 0.743% (inactive). For the same compound, in experiment [10], the mean signal is 256 (inactive). Also, in experiment [11], the red/green cell ratio (normalised) was 1.06 (inactive). Further, the values for the normalised cell number in [11] (setting [16]) and in [11] (setting [17]) were 0.97 and 1.04, respectively. Also, the luciferase signal in [12] is 84 AU (inactive). In addition, the log fold change Tl+ flux was 0.101 (inactive) in the experiment with F380Y; 0.199 (active) in the experiment on F380Y/beta1; 0.155 (active) in the experiment with F380Y/beta2Delta; 0.154 (active) in the experiment on F380Y/beta4; 0.0893 (inactive) in experiment [13].
For the compound `CCCCCN=C(N)N/N=C/c1c[nH]c2ccc(OC)cc12`, the nuclear beta-catenin stimulation is -2.1% (inactive) in experiment [1] (at 10 µM) and 5.8% in [1] (stimulation, at 2 µM). Further, the insulin secretion stimulation in experiment [2] is 57.5% (active). In [3], the viability decrease was 118% (active). The tube area decrease in experiment [4] is 111% (active). Besides, the GLP1 secretion stimulation in experiment [5] was 53.2% (active). In addition, in experiment [6], the inhibition of viability was 125% (active). The figures for the viability decrease (inhibition) in experiment [7] and in experiment [8] were 159% (active) and 102% (active), respectively. Moreover, the inhibition in experiment [9] is -7.67% (inactive). Besides, the mean signal in experiment [10] is 250 (inactive). In addition, the red/green cell ratio (normalised) in experiment [11] is 1.12 (inactive). For the same compound, the normalised cell number amounted to 0.96 in [11] (setting [16]) and 1.08 in [11] (setting [17]). Moreover, the z-score was 0.364 (inactive) in experiment [14] (setting [18]) and 1.74 in experiment [14] (setting [19]). In experiment [15], the remaining NAD is 10 nM (inactive). Moreover, in [12], the luciferase signal was 68 AU (inactive).
For the compound `OC[C@H]1O[C@@H](n2cnc3c(=S)nc[nH]c32)[C@H](O)[C@@H]1O`, the nuclear beta-catenin stimulation in [1] (at 10 µM) was -2.5% (inactive); in [1] (stimulation, at 2 µM), -0.2%. In [2], the insulin secretion stimulation was 0.7% (inactive). The viability decrease in [3] is 95.3% (active). The tube area decrease in experiment [4] is 95.4% (active). The GLP1 secretion stimulation in experiment [5] was -1.6% (inactive). Also, the inhibition of viability in experiment [6] was 84.2% (active). In addition, the results for the viability decrease (inhibition) in experiment [7] and in experiment [8] were 78.1% (active) and 73.5% (active), respectively.
Take `CCOC(=O)[C@H](CCc1ccccc1)N[C@H]1CCc2ccccc2N(CC(=O)O)C1=O`: the nuclear beta-catenin stimulation was 27.7% (inactive) in experiment [1] (at 10 µM) and 2.2% in experiment [1] (stimulation, at 2 µM). Further, the insulin secretion stimulation in [2] is 1.1% (inactive). Also, in experiment [3], the viability decrease is -40.3% (inactive). Moreover, in [4], the tube area decrease is 33.7% (inactive). Also, the GLP1 secretion stimulation in experiment [5] is 16.1% (inactive). The inhibition of viability in [6] is 51.1% (active). Besides, the viability decrease (inhibition) was 102% (active) in experiment [7] and 44.2% (inactive) in [8]. Besides, the inhibition in experiment [9] is -6.81% (inactive). The mean signal in experiment [10] was 261 (inactive). For the same compound, the red/green cell ratio (normalised) in experiment [11] was 0.73 (inactive). Further, the normalised cell number in experiment [11] (setting [16]) stood at 1.36; in experiment [11] (setting [17]) it was 0.98. The figures for the z-score in experiment [14] (setting [18]) and in [14] (setting [19]) were 0.369 (inactive) and 0.328, respectively. Also, the remaining NAD in experiment [15] is 10 nM (inactive). Besides, the luciferase signal in experiment [12] is 92 AU (inactive). Besides, the log fold change Tl+ flux in the experiment with F380Y is -0.0356 (inactive); in the experiment on F380Y/beta1, 0.0148 (inactive); in the experiment on F380Y/beta2Delta it was -0.052 (inactive); in the experiment with F380Y/beta4, 0.0138 (inactive); in experiment [13], 0.0131 (inactive).
For `CCN(CC)CCCC(C)Nc1c2ccc(Cl)cc2nc2ccc(OC)cc12` (stereo unspecified), the nuclear beta-catenin stimulation was 3.9% (inactive) in experiment [1] (at 10 µM) and 1.8% in [1] (stimulation, at 2 µM). Further, the insulin secretion stimulation in [2] was 84.6% (active). Besides, the viability decrease in experiment [3] was 103% (active). Besides, the tube area decrease in [4] is 97.1% (active). The GLP1 secretion stimulation in [5] is 7.1% (inactive). Also, in experiment [6], the inhibition of viability was 102% (active). For the same compound, the figures for the viability decrease (inhibition) in experiment [7] and in experiment [8] were 122% (active) and 97.7% (active), respectively. The inhibition in experiment [9] was 1.31% (inactive). Besides, the red/green cell ratio (normalised) in experiment [11] is 1.37 (inactive). Besides, the values for the normalised cell number in experiment [11] (setting [16]) and in experiment [11] (setting [17]) were 0.76 and 1.04, respectively. The z-score in experiment [14] (setting [18]) was 0.298 and 1.99 (active) and 1.02; in experiment [14] (setting [19]), 6.25 and 5.35 and 3.32. In addition, the remaining NAD in experiment [15] is 10 nM (inactive). In addition, in experiment [12], the luciferase signal was 1610 AU (active).
